This note sets out measurements from PubChem BioAssay.

Assay [1] concerns Hepatitis C virus NS3 helicase. In words: HCV NS3 helicase inhibitors, primary screen, biochemical, fluorescence polarization, LOPAC1280 library (AID 687035; in the data active = inhibition above about 37%). Conditions: Purified HCV NS3 helicase, Cy5-dT15 ssDNA binding fluorescence polarization; stronger effect = higher value; concentration not given here. For orientation: Fluorescence polarisation rises when a labelled molecule tumbles more slowly, as on binding a larger partner.

A short description of assay [2]: Cy5 fluorescence quenching or enhancement artefacts, artefact control for HCV NS3 helicase inhibitor project, biochemical, LOPAC1280 (AID 687037). Conditions: Cy5-DNA-NS3h complex fluorescence interference counterscreen. (Counterscreens check selectivity or assay interference.)
Assay [3] is described as follows: stimulators of nuclear beta-catenin in C2C12, primary screen, imaging, WNT3A-conditioned medium, mouse C2C12, NPC library (AID 1117326; in the data active = nuclear beta-catenin stimulation mostly above about 4.2%, no sharp cut-off; inactive = mostly below about 10%). Conditions: stronger effect = higher value.
Assay [4] in a line: stimulators of insulin release from INS-1E, primary screen, cell-based, 5 mM glucose, NPC library (AID 1117329;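 active = compound raises insulin release from rat beta cells at 5 mM glucose, no numeric limit stated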). Conditions: rat INS-1E insulin secretion, at 10 µM, stronger effect = higher value.
A short description of assay [5]: growth inhibition of GSK3B-pretreated HCT116 cells – cell-based, CellTiter-Glo, 0.2 to 20 µM (AID 1117336;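 active = compounds lowering colon cancer cell viability after pretreatment blocking the GSK3B kinase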). Conditions: HCT116 viability after GSK3B inhibitor, at 20 µM, stronger effect = higher value. A general note: Cellular ATP, detected with luciferase, serves as a proxy for viable cell number.
Assay [6] can be described thus: inhibition of endothelial tube formation, primary screen, imaging, VEGF stimulated, CD31 staining, tube area, NPC library (AID 1117340;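 active = compound that reduces growth-factor-driven endothelial tube area in a mixed cell culture, no cutoff stated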). Conditions: VEGF-stimulated ADSC/ECFC co-culture, at 10 µM, stronger effect = higher value.
The nature of assay [7]: glucagon-like peptide 1 release enhancers, primary assay, NCI-H716 cell line, NPC library (AID 1117341;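 active = compound raises GLP1 secretion from the human gut endocrine cells, with no numeric limit stated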). Conditions: NCI-H716 cells, at 10 µM, stronger effect = higher value.
Assay [8] in a line: HCT116 colon cancer cell growth inhibition, primary screen, CellTiter-Glo luminescence, NPC library (AID 1117342;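 active = compounds that lower survival of HCT116 colon cancer cells in the luminescence readout, no numeric limit stated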). Conditions: at 20 µM (top of the series).
Assay [9] is described as follows: CellTiter-Glo luminescent readout of SW480 viability loss, NPC library primary (AID 1117343;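 active = compounds that lower viability of the colon cancer cells in the luminescence readout, with no numeric limit stated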). Conditions: CellTiter-Glo luminescence; at 20 µM (top of the series).
Assay [10] in a line: decreased DLD-1 cellular survival, CellTiter-Glo luminescent readout, NPC compound collection, primary HTS (AID 1117346;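 active = compounds that lower survival of DLD-1 colon cancer cells in the luminescence readout, no cutoff given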). Conditions: DLD-1 viability, CellTiter-Glo luminescence; at 20 µM (top of the series).
Assay [11] addresses 6-phosphogluconate dehydrogenase, decarboxylating (Homo sapiens) (UniProt P52209). As to the kind of experiment: 6PGD enzyme inhibitors, primary screen, biochemical, human, recombinant enzyme, NADPH absorbance (AID 1159550;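 active = at least 20% inhibition of 6-phosphogluconate dehydrogenase activity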). Conditions: recombinant 6PGD, NADPH absorbance 341 nm; at 10 µM; stronger effect = higher value.
The nature of assay [12]: Cy5 fluorescence interference with SSB-bound oligo, artefact control for HCV NS3 helicase inhibitor project, biochemical, NIH Clinical Collection, E. coli SSB (AID 743268).
For assay [13], the system named is Hepatitis C virus NS3 helicase. As to the kind of experiment: HCV NS3 helicase inhibitors, primary screen, biochemical, fluorescence polarization, NIH Clinical Collection (AID 743270). Conditions: NS3 helicase binding to Cy5-dT15 DNA, stronger effect = higher value, concentration not given here.
Assay [14] deals with Single-stranded DNA-binding protein (Escherichia coli (strain K12)) (UniProt P0AGE0). In words: E. coli SSB displacement from DNA, counter-screen for HCV NS3 helicase inhibitor project, biochemical, fluorescence polarization, NIH Clinical Collection (AID 743271; in the data active = inhibition above about 28%). Conditions: stronger effect = higher value, concentration not given here.
Assay [15] can be described thus: fluorescence interference in NS3h assay format, artefact control for HCV NS3 helicase inhibitor project, biochemical, NIH Clinical Collection (AID 743272).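 Also: HCV NS3 helicase with a Cy5 labelled single stranded DNA probe.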 Conditions: fluorescence interference counterscreen, stronger effect = lower value.
Assay [16] relates to Neuropilin-2 / VEGF-C interaction (human). In words: inhibitors of NRP2–VEGF-C binding, biochemical, microplate binding format, z-score (AID 743281). Conditions: microplate NRP2/VEGF-C binding assay; stronger effect = lower value.

The source made the active and inactive calls. Unless noted, no rule for the calls is given here.

Sequence of 6-phosphogluconate dehydrogenase, decarboxylating (Homo sapiens) (P52209 whole entry, looked up): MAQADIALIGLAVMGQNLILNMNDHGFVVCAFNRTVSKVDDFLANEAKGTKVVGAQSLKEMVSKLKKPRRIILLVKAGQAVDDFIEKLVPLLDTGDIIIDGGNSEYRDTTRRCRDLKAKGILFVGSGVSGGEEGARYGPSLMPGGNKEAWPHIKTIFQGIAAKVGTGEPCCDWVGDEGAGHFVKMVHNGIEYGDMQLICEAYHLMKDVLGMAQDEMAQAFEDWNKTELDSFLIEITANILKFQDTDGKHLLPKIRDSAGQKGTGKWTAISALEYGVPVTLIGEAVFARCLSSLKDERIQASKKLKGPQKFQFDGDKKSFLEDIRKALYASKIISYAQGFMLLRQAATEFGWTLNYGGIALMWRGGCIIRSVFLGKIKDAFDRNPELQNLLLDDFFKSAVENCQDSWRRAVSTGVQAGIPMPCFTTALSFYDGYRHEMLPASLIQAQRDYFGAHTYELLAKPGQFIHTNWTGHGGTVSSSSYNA

The term inhibition denotes the change of the read-out against control, counted positive when it falls. For `NC[C@H](O)c1ccc(O)c(O)c1`, the inhibition in [1] was -4% (inactive); in assay [11], 7.95% (inactive). For the same compound, in assay [2], the fluorescence ratio (interference) is 0.9 (inactive). In addition, the nuclear beta-catenin stimulation in [3] (at 10 µM) was -1.8% (inactive); in assay [3] (stimulation, at 2 µM), -1.5%. In addition, the insulin secretion stimulation in [4] is 0.1% (inactive). Besides, the viability decrease in assay [5] was 31.8% (inactive). For the same compound, the tube area decrease in assay [6] was -25.8% (inactive). Moreover, in assay [7], the GLP1 secretion stimulation is 3.6% (inactive). In addition, in assay [8], the inhibition of viability was 2.5% (inactive). Besides, the viability decrease (inhibition) is 38.8% (inactive) in assay [9] and 8.6% (inactive) in assay [10].
With `CN1CCN(CC(=O)N2c3ccccc3C(=O)Nc3cccnc32)CC1`, the inhibition is -1% (inactive) in assay [1] and 7.85% (inactive) in [11]. In addition, the fluorescence ratio (interference) in assay [2] is 1 (inactive). Besides, the nuclear beta-catenin stimulation is 1.7% (inactive) in assay [3] (at 10 µM) and -0.5% in [3] (stimulation, at 2 µM). For the same compound, in [4], the insulin secretion stimulation is -1.3% (inactive). In addition, the viability decrease in assay [5] was -6.7% (inactive). For the same compound, the tube area decrease in [6] is 7.8% (inactive). In assay [7], the GLP1 secretion stimulation is -0.5% (inactive). Besides, in assay [8], the inhibition of viability is -2.2% (inactive). Moreover, the results for the viability decrease (inhibition) in assay [9] and in [10] were -14.1% (inactive) and 5.4% (inactive), respectively.
`CN(C)CCC=C1c2ccccc2C=Cc2ccccc21`: the inhibition in [1] was -2% (inactive); in assay [11], -4.48% (inactive). Also, the fluorescence ratio (interference) in assay [2] was 1 (inactive). Moreover, the nuclear beta-catenin stimulation in assay [3] (at 10 µM) is -1.8% (inactive); in assay [3] (stimulation, at 2 µM) it was -0.8%. Also, in assay [4], the insulin secretion stimulation was 15.2% (inactive). For the same compound, the viability decrease in assay [5] was -81.6% (inactive). In assay [6], the tube area decrease is 1.5% (inactive). Further, in assay [7], the GLP1 secretion stimulation is 7.9% (inactive). In addition, in [8], the inhibition of viability is 27.1% (inactive). Moreover, the figures for the viability decrease (inhibition) in assay [9] and in [10] were 111% (active) and 7.5% (inactive), respectively.
`Cc1ccccc1N1C(=O)c2cc(S(N)(=O)=O)c(Cl)cc2NC1C` (centres undefined): the inhibition in [1] is 1% (inactive); in assay [11], -11.8% (inactive). The fluorescence ratio (interference) in [2] is 1 (inactive). Besides, the nuclear beta-catenin stimulation was -0.4% (inactive) in assay [3] (at 10 µM) and 1.1% in assay [3] (stimulation, at 2 µM). For the same compound, in [4], the insulin secretion stimulation is 1.1% (inactive). Further, the viability decrease in [5] was -5.6% (inactive). Besides, the tube area decrease in assay [6] is -5.3% (inactive). Further, the GLP1 secretion stimulation in assay [7] is -1.9% (inactive). Also, the inhibition of viability in assay [8] was 0.8% (inactive). The viability decrease (inhibition) is -18.3% (inactive) in [9] and -5.3% (inactive) in [10].
In the case of `CCOC(=O)C1=C[C@]2(CC)CCCN3CCc4c(n1c1ccccc41)[C@@H]32`, the inhibition in assay [1] was -2% (inactive); in [11], 13.5% (inactive). Besides, the fluorescence ratio (interference) in assay [2] is 1 (inactive). Besides, the nuclear beta-catenin stimulation is 0.9% (inactive) in [3] (at 10 µM) and -0.3% in assay [3] (stimulation, at 2 µM). The insulin secretion stimulation in [4] is -1.7% (inactive). Moreover, in [5], the viability decrease is 14.4% (inactive). For the same compound, the tube area decrease in [6] was 41% (active). In assay [7], the GLP1 secretion stimulation was 2.8% (inactive). The inhibition of viability in [8] is -3.2% (inactive). The viability decrease (inhibition) in assay [9] is 61.3% (active); in assay [10], 2.25% (inactive).
Take `CS(=O)(=O)Nc1ccc([N+](=O)[O-])cc1Oc1ccccc1`: the values for the inhibition in [1] and in assay [11] were -3% (inactive) and 11.1% (inactive), respectively. Further, the fluorescence ratio (interference) in assay [2] was 1 (inactive). For the same compound, the nuclear beta-catenin stimulation in assay [3] (at 10 µM) was 0.4% (inactive); in [3] (stimulation, at 2 µM) it was -0.6%. In [4], the insulin secretion stimulation is 0.6% (inactive). The viability decrease in assay [5] was 7.2% (inactive). Moreover, the tube area decrease in assay [6] is 11.6% (inactive). Further, the GLP1 secretion stimulation in [7] is 0.1% (inactive). Besides, in [8], the inhibition of viability was 15% (inactive). Besides, the viability decrease (inhibition) in assay [9] is 10.5% (inactive); in assay [10], 17.8% (inactive).
For the compound `CN1CCN(C2=Nc3ccccc3Oc3ccc(Cl)cc32)CC1`, the inhibition in assay [1] was -3% (inactive); in [13], 1.19% (inactive); in assay [14], 2.21% (inactive); in assay [11] it was -14% (inactive). Moreover, the fluorescence ratio (interference) in assay [2] was 1 (inactive). Also, the fluorescence ratio was 0.97 (inactive) in assay [12] and 0.92 (inactive) in assay [15]. For the same compound, in [16], the z-score was -0.0658 (inactive). In addition, the nuclear beta-catenin stimulation in assay [3] (at 10 µM) is 1.4% (inactive); in assay [3] (stimulation, at 2 µM) it was -0.5%. The insulin secretion stimulation in [4] was 0.1% (inactive). Moreover, the viability decrease in assay [5] was -29.5% (inactive). Further, in assay [6], the tube area decrease was 43.3% (active). For the same compound, the GLP1 secretion stimulation in [7] was 1.6% (inactive). For the same compound, the inhibition of viability in assay [8] is 30.1% (inactive). Besides, the viability decrease (inhibition) was 107% (active) in [9] and 85% (active) in assay [10].
